From PubChem BioAssay
L3MBTL1 inh = blocks human L3MBTL1; Q9Y468; AlphaScreen L3MBTL1–H3K9me1 peptide binding; Potency, µM (doses to about 57.1 µM), for inactives: top-dose activity, negative = inhibition, hits mostly inhibitors; hit rate 0.66% among 230,000; further: nearly all actives have a fitted effect of over 60% in size
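L3MBTL1 (50 nM) pre-complexed 30 min with biotinylated H3(1-15)K9me1 peptide (75 nM), then compounds added for 30 min at room temperature; AlphaScreen streptavidin donor/nickel chelate acceptor beads (10 ug/mL final) read after 30 min dark incubation.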
KDM4E inh = JMJD2E (human) inhibition | B2RXH2 | JMJD2E catalytic domain, FDH-coupled NADH fluorescence (FDH is formaldehyde dehydrogenase) | Potency, µM (doses to about 57.1 µM), for inactives: at the top dose activity change, negative = inhibition, hits mostly inhibitors | hit rate 1.6% among 230,000; active means well fitted inhibition curve with a large enough effect, not every such curve was filed as active; inconclusive means small, poorly fitted or top-dose-only effect, or another doubt; inactive means no such curve, though single readings can be large or run the other way;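 further: 0% = wells with enzyme and -100% = buffer wells without enzyme; nearly all actives have a fitted effect of over 50% in size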
APE1 inh = inhibitors of human APE1 endonuclease; AID 2517; recombinant APE1, TAMRA/BHQ-2 abasic DNA cleavage fluorescence; hit rate 0.35% among 350,000; Potency, µM (highest dose often 65.8 µM), for inactives: top-dose activity change, negative = inhibition, actives largely listed as inhibitors; P27695;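 further: plate controls were vehicle for no effect and reference inhibitor for full effect; nearly all actives have a fitted effect of over 55% in size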
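Kinetic fluorescence read (525 ex/598 em nm, three reads 60 s apart) of AP-site incision; signal = third minus first read. Enzyme 0.75 nM, dual-labelled THF duplex 50 nM, compound preincubation 15 min RT.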
BLM inh = inhibitors of human Bloom syndrome helicase BLM. recombinant BLM DNA unwinding, fluorescence dequenching. AID 2528. P54132. hit rate 0.2% among 350,000. Potency, µM (highest dose often 56.1 µM), for inactives: at the highest dose activity change, negative = inhibition, most hits filed as inhibitors;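 further: plate controls were vehicle for no effect and no enzyme for full effect; nearly all actives have a fitted effect of over 35% in size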
TDP1 inh = inhibitors of human tyrosyl-DNA phosphodiesterase TDP1. hit rate 0.28% among 350,000. AID 485290. Q9NUW8. Potency, µM (series often up to 130 µM), inactives show top-dose activity change, negative = inhibition, most hits filed as inhibitors. recombinant TDP1, AlphaScreen DNA substrate cleavage; further: nearly all actives have a fitted effect of over 40% in size
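Steps: enzyme plus compound, 15 min RT; add biotin/phosphotyrosine-FITC oligonucleotide (15 nM final), react 5 min; add donor/acceptor beads (10 ug/ml final), 10 min; read AlphaScreen. Tdp1 at 1 nM final.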
RECQ1 inh-1 = inhibitors of human RECQ1 DNA helicase; AID 2549; P46063; hit rate 0.54% among 240,000; Potency, µM (titrated, usually from 57.3 µM), for inactives: top-dose activity, negative = inhibition, usual class: inhibitors; RECQ1 DNA unwinding, red fluorescence kinetic read;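 further: plate controls were vehicle for no effect and no enzyme for full effect; nearly all actives have a fitted effect of over 30% in size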
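50 nM RECQ1T1 preincubated 15 min with compound in Tris pH 8.0 buffer with MgCl2, DTT, Tween-20 and 2.5 ug/ml poly(dI-dC); started with 200 nM TAMRA/BHQ-2 forked duplex and 2 mM ATP. Unwinding read as fluorescence (525/598 nm), two reads 2 h apart.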
RECQ1 inh conf = confirmation of human RECQ1 helicase inhibitors; AID 2708; Potency, µM (doses to about 229 µM), without a hit: at the top dose activity change, negative = inhibition, most hits filed as inhibitors; RECQ1 helicase DNA unwinding, fluorescence; hit rate 28% among 610; shares compounds with RECQ1 inh-1; further: nearly all actives have a fitted effect of over 45% in size
ADP FP counter = counter-screen for RECQ1 inhibitors: ADP displacement. shares compounds with RECQ1 inh-1. ADP fluorescence polarization displacement counterscreen. hit rate 27% among 530. AID 2711. Potency, µM (series often up to 228 µM), for the others: top-dose activity change, negative = inhibition, most hits filed as inhibitors; further: nearly all actives have a fitted effect of over 45% in size
RECQ1 inh-2 = blocks human RECQ1 DNA unwinding; shares compounds with RECQ1 inh-1; recombinant RECQ1 DNA unwinding, red fluorescence; Potency, µM (doses to about 119 µM), for inactives: top-dose activity, negative = inhibition, usual class: inhibitors; hit rate 15% among 1,100; AID 504841; further: nearly all actives have a fitted effect of over 50% in size
Starred values were filed as active, the others as inactive; [ ] = dose if it differs, or a comment. This excerpt belongs to a sample that is enriched for hits. Unless noted, the call rests on the fitted dose curve; in most records, active means well fitted curve in the direction sought with a large enough effect; inconclusive means small, poorly fitted or top-dose-only effect, or another doubt; inactive means no such curve, though single readings can be large; an effect the other way counts as inactive or inconclusive. Unless noted, on the % scale 0 is the no-effect control and ±100 the full control effect; potency means the concentration at half of the fitted maximal effect.

Results for CCn1c(SCc2c(F)cccc2Cl)nc(=O)c2c(C(=O)OC)cc(C3CC3)nc21 ?
BLM inh: -8.5%; TDP1 inh: 8.1%

How did CCNc1ncc2nc(-c3ccc(F)cc3)c(=O)n(-c3ccccc3)c2n1 do in these assays?
APE1 inh: -0.4%; BLM inh: -1.1%; RECQ1 inh-1: inactive

Results for COc1ccc(NC(=O)CN2C(=O)/C(=C3\SC(=S)N(CCC(=O)O)C3=O)c3ccccc32)cc1 ?
APE1 inh: 34.5%; BLM inh: -3.5%; TDP1 inh: 7.0%

Results for COc1cc2cc3c4c(cc(OC)c(OC)c4c2cc1OC)CCN3C ?
KDM4E inh: inconclusive; APE1 inh: inconclusive; BLM inh: 3.98µM*; TDP1 inh: 22.6%; RECQ1 inh-1: 11.2µM*; RECQ1 inh conf: inconclusive; ADP FP counter: 69.4%

What do the screens show for `Cc1ccc(S(=O)(=O)N2CN(Cc3ccco3)c3nc4ccccc4nc32)cc1`?
L3MBTL1 inh: -3.5%; KDM4E inh: inconclusive; APE1 inh: -4.7%; BLM inh: -7.9%; TDP1 inh: 7.3%; RECQ1 inh-1: -6.5%

Results for O=C1CCc2cc(S(=O)(=O)Nc3ccncc3)ccc2N1 ?
TDP1 inh: 1.4%

How did CCOC(=O)CN1C(=O)S/C(=C/C=C/c2ccc(N(C)C)cc2)C1=O do in these assays?
L3MBTL1 inh: -66.3%; KDM4E inh: -5.3%; APE1 inh: -6.2%; BLM inh: inconclusive; TDP1 inh: 11.0%; RECQ1 inh-1: 25.1µM*; RECQ1 inh-2: 31.6µM*

What do the screens show for `O=C(NC1CC(=O)N(c2ccccc2)C1)c1ccc(S(=O)(=O)N2CCCC2)cc1` (stereo not given)?
BLM inh: 1.2%; TDP1 inh: 7.8%

Results for COc1ccc(C2Nc3ccccc3C(=O)N2Cc2cccnc2)cc1COc1ccc(NC(C)=O)cc1 (stereo not given) ?
TDP1 inh: 5.7%

Results for CCOC(=O)c1ccc2c(c1)nc(SCC(=O)c1cc3ccccc3o1)n2CC ?
KDM4E inh: -7.9%; APE1 inh: -5.6%; BLM inh: -9.2%; TDP1 inh: 4.6%; RECQ1 inh-1: inconclusive; RECQ1 inh-2: inconclusive

What do the screens show for `O=C(CN1CCN(c2ccc(O)cc2)CC1)Nc1cc(S(=O)(=O)N2CCCC2)ccc1Cl`?
KDM4E inh: inconclusive; APE1 inh: -9.9%; BLM inh: -14.9%; TDP1 inh: 7.4%; RECQ1 inh-1: 12.6µM*; RECQ1 inh conf: 5.7%[114 µM]; ADP FP counter: -4.2%[91.9 µM]; RECQ1 inh-2: -11.0%

How did CC(C)(C)n1ncc2c(=O)n(Cc3ccc(OC(F)(F)F)cc3)cnc21 do in these assays?
APE1 inh: 3.4%

How did CCOc1ccc(-n2c(C)cc(/C=C3/C(=N)N4C(=NC3=O)SN=C4S(C)(=O)=O)c2C)cc1 do in these assays?
KDM4E inh: inconclusive; APE1 inh: 3.5%; BLM inh: -16.8%; TDP1 inh: 6.1%; RECQ1 inh-1: -4.9%

Results for CN(C)C(=O)CSc1ncnc2scc(-c3ccccc3)c12 ?
KDM4E inh: -10.7%; APE1 inh: 7.7%; BLM inh: 8.8%; TDP1 inh: 1.2%; RECQ1 inh-1: inconclusive; RECQ1 inh-2: -7.1%

What do the screens show for `CCc1nc(Nc2ccc(N3CCN(C(C)=O)CC3)cc2)c2oc3ccccc3c2n1`?
L3MBTL1 inh: 1.3%; KDM4E inh: inconclusive; APE1 inh: inconclusive; BLM inh: -13.9%; TDP1 inh: 14.7%; RECQ1 inh-1: inconclusive; RECQ1 inh-2: -17.2%

What do the screens show for `CC(C)(C)c1nnc(NS(=O)(=O)c2cc(Cl)ccc2Cl)s1`?
L3MBTL1 inh: 6.6%; APE1 inh: 24.8%; BLM inh: -6.0%; TDP1 inh: 6.0%

Results for CCN(CC)c1ccc(N=Nc2nn(C)c(C)c2[N+](=O)[O-])cc1 ?
L3MBTL1 inh: inconclusive; KDM4E inh: -0.1%; APE1 inh: inconclusive; BLM inh: -4.7%; TDP1 inh: 11.3%; RECQ1 inh-1: -17.1%

How did FC(F)(F)c1cnc(C(c2ccccc2)c2ncn[nH]2)c(Cl)c1 (stereo not given) do in these assays?
L3MBTL1 inh: 0.1%; KDM4E inh: 10.8%; APE1 inh: -0.6%; BLM inh: -12.7%; TDP1 inh: 0.0%; RECQ1 inh-1: inactive

Results for COc1cc2cc3c(N)c(C(=O)NCc4ccco4)sc3nc2cc1OC ?
L3MBTL1 inh: -2.3%; KDM4E inh: inconclusive; APE1 inh: inconclusive; BLM inh: -23.8%; TDP1 inh: 5.9%; RECQ1 inh-1: inconclusive; RECQ1 inh-2: inconclusive

Results for CS(=O)(=O)N1CCN(c2ccc([N+](=O)[O-])c(NCc3ccc(Cl)cc3)c2)CC1 ?
L3MBTL1 inh: 7.0%; KDM4E inh: -2.8%; APE1 inh: 2.0%; BLM inh: 15.8µM*; TDP1 inh: 0.0%; RECQ1 inh-1: 31.6µM*; RECQ1 inh-2: inconclusive

What do the screens show for `COCCNc1ncnc2ccc(-c3ccccc3C)cc12`?
APE1 inh: -4.3%; BLM inh: -3.3%; RECQ1 inh-1: -4.8%

How did O=C(NC(Cc1ccccc1)C(=O)O)/C(=C/c1ccccc1)NC(=O)c1cccc(Br)c1 (stereo not given) do in these assays?
KDM4E inh: 4.3%; APE1 inh: 3.7%; BLM inh: -9.0%; TDP1 inh: 0.0%; RECQ1 inh-1: -3.0%; RECQ1 inh conf: 10.5%; ADP FP counter: inconclusive

How did O=C(NCc1ccc2c(c1)OCO2)O[C@@H]1C(=O)c2cc(Br)ccc2O[C@H]1c1ccc2c(c1)OCO2 do in these assays?
KDM4E inh: -7.7%; APE1 inh: 2.6%; BLM inh: -0.6%; TDP1 inh: 12.5%; RECQ1 inh-1: -8.4%
